# In the supplement of paper PMC8728848:
# The entries come from a sample that favours the strongest signals as a whole.
# Tests used:
# Experiment in all cases: glycan array binding signal (z-score within array); higher = stronger binding
# [1] = test system: Gal6S(b1-4)Glc; settings: glycan notation: IUPAC condensed, linker removed
# Method in brief: (§1)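 Glycan array data were curated from 3228 arrays in the Consortium for Functional Glycomics database and kept only where the protein sequence was available. Glycan names were converted to IUPAC-condensed notation, and columns mapping to the same glycan were averaged. The binding signal is a within-array Z-score, averaged across arrays of the same protein sequence at different concentrations or buffers and across linkers. Negative Z-scores can be read as non-binding.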
# [2] = test system: GalNAc(a1-3)Gal; settings: glycan notation: IUPAC condensed, linker removed
# Method in brief: as §1
# [3] = test system: GlcNAc(a1-3)Gal(b1-4)GlcNAc; settings: glycan notation: IUPAC condensed, linker removed
# Method in brief: as §1
# [4] = test system: GalNAc(a1-3)GalNAc; settings: glycan notation: IUPAC condensed, linker removed
# Method in brief: as §1
# [5] = test system: GalNAc(b1-3)GalNAc; settings: glycan notation: IUPAC condensed, linker removed
# Method in brief: as §1
# [6] = test system: GalNAc(b1-4)GlcNAc(b1-2)Man(a1-3)[GalNAc(b1-4)GlcNAc(b1-2)Man(a1-6)]Man(b1-4)GlcNAc(b1-4)GlcNAc; settings: glycan notation: IUPAC condensed, linker removed
# Method in brief: as §1
# [7] = test system: GlcNAc(a1-4)Gal(b1-4)GlcNAc(b1-3)Gal(b1-4)[Fuc(a1-3)]GlcNAc(b1-3)Gal(b1-4)[Fuc(a1-3)]GlcNAc; settings: glycan notation: IUPAC condensed, linker removed
# Method in brief: as §1
# [8] = test system: GlcA(b1-3)Gal; settings: glycan notation: IUPAC condensed, linker removed
# Method in brief: as §1
# [9] = test system: GlcA(b1-3)GlcNAc; settings: glycan notation: IUPAC condensed, linker removed
# Method in brief: as §1
# [10] = test system: GlcNAc(a1-4)Gal(b1-4)GlcNAc(b1-3)Gal(b1-4)Glc; settings: glycan notation: IUPAC condensed, linker removed
# Method in brief: as §1
# [11] = test system: Glc(b1-4)Glc; settings: glycan notation: IUPAC condensed, linker removed
# Method in brief: as §1
# [12] = test system: Glc(a1-6)Glc(a1-6)Glc(a1-6)Glc; settings: glycan notation: IUPAC condensed, linker removed
# Method in brief: as §1
# [13] = test system: Glc(a1-4)Glc(a1-4)Glc(a1-4)Glc; settings: glycan notation: IUPAC condensed, linker removed
# Method in brief: as §1
# [14] = test system: Glc(a1-6)Glc(a1-6)Glc; settings: glycan notation: IUPAC condensed, linker removed
# Method in brief: as §1
# [15] = test system: GlcNAc(a1-4)Gal(b1-4)GlcNAc(b1-3)Gal(b1-4)GlcNAc(b1-3)Gal(b1-4)GlcNAc; settings: glycan notation: IUPAC condensed, linker removed
# Method in brief: as §1
# [16] = test system: GalNAc(b1-6)GalNAc; settings: glycan notation: IUPAC condensed, linker removed; mutation: R125K
# Method in brief: as §1
# [17] = test system: Glc(b1-6)Glc; settings: glycan notation: IUPAC condensed, linker removed
# Method in brief: as §1
# [18] = test system: GalNAc(b1-3)Gal(a1-4)Gal(b1-4)GlcNAc; settings: glycan notation: IUPAC condensed, linker removed
# Method in brief: as §1
# [19] = test system: GlcNAc(a1-4)Gal(b1-4)GlcNAc(b1-3)Gal(b1-4)GlcNAc; settings: glycan notation: IUPAC condensed, linker removed
# Method in brief: as §1
# [20] = test system: Glc(a1-4)Glc; settings: glycan notation: IUPAC condensed, linker removed
# Method in brief: as §1
# Chain of PILRb (Mus musculus), Q2YSF2 (Q2YSF2 entry or part of it): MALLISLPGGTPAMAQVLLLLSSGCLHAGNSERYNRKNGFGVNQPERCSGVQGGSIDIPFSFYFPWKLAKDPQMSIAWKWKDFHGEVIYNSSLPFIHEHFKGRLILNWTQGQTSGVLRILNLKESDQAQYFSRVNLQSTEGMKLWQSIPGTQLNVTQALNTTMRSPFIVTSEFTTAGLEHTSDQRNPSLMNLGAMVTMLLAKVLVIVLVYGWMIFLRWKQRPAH
# Chain of CHI3L1 (Homo sapiens), P36222 (P36222 whole entry): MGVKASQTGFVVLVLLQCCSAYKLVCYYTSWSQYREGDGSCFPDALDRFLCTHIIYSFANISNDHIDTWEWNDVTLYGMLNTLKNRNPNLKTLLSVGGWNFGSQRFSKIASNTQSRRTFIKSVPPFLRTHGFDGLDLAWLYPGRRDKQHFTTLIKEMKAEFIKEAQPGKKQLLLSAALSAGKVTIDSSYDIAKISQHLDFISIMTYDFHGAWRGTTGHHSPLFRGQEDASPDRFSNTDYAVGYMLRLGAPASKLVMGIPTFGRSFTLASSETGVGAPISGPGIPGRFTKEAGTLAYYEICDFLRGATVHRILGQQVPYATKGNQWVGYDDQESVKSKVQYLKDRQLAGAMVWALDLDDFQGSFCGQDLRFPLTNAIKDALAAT
# Chain of wLAT-1A (Homo sapiens), Q01650 (Q01650 whole entry): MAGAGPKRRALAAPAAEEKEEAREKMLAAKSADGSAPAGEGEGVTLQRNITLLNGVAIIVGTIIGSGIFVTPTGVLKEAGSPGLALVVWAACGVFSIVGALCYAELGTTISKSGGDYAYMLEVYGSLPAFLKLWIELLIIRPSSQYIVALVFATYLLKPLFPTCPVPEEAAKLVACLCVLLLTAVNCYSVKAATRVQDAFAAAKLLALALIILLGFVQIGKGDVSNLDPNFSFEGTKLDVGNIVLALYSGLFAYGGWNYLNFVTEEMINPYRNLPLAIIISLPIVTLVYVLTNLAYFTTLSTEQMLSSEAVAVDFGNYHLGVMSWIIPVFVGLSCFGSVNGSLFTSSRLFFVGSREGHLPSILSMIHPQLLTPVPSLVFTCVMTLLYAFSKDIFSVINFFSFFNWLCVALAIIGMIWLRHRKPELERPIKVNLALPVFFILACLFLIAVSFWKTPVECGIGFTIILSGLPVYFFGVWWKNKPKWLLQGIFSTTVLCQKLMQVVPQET
# Chain of Neurocan (Homo sapiens), O14594 (O14594 other isoform, or with tags, fused parts or gaps): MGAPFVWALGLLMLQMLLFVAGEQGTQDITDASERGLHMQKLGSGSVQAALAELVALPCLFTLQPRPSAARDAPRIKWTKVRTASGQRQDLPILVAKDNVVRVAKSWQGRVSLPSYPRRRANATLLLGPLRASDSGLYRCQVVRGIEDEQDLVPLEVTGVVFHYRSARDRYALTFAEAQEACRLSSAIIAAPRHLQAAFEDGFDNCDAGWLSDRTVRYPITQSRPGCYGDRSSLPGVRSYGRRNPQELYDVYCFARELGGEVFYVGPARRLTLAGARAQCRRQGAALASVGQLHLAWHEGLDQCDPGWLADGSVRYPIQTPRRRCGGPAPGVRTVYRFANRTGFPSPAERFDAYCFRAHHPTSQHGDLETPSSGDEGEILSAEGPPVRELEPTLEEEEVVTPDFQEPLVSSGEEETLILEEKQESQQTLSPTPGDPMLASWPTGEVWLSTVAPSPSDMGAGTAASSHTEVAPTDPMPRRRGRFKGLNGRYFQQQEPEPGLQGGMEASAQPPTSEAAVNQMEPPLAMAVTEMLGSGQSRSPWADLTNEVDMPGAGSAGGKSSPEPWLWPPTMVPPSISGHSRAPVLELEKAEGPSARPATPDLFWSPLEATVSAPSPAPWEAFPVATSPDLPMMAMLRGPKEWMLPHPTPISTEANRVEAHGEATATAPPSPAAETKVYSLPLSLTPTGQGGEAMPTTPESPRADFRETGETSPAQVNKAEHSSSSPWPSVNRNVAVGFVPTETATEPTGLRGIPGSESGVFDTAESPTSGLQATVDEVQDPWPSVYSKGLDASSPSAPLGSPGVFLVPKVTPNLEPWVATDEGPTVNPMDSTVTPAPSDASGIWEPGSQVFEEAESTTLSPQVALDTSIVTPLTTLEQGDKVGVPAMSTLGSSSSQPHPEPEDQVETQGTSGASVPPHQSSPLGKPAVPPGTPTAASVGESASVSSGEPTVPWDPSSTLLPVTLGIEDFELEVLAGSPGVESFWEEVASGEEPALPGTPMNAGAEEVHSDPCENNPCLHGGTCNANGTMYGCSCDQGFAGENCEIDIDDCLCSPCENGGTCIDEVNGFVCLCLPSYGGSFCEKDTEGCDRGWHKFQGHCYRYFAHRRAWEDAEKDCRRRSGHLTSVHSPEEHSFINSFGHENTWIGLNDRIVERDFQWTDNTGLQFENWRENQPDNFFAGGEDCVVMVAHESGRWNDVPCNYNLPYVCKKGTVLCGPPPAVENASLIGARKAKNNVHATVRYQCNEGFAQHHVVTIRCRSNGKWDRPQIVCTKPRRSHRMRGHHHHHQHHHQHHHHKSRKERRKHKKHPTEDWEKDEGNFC
# Chain of 6RG (Lolium perenne), B9U140 (B9U140 entry or part of it): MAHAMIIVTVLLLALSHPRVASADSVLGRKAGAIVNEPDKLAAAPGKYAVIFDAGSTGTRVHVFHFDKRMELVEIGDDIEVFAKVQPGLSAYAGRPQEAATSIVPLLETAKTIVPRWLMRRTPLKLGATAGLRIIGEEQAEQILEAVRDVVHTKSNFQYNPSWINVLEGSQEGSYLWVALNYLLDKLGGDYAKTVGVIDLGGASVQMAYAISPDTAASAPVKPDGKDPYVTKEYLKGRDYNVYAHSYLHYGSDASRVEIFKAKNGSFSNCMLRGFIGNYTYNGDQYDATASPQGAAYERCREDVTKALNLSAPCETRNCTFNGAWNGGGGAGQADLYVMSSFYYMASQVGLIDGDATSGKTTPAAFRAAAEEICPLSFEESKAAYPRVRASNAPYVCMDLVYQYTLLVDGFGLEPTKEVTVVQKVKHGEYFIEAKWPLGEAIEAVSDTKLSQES
# Chain of C3b (Homo sapiens), P01024 (P01024 23-667): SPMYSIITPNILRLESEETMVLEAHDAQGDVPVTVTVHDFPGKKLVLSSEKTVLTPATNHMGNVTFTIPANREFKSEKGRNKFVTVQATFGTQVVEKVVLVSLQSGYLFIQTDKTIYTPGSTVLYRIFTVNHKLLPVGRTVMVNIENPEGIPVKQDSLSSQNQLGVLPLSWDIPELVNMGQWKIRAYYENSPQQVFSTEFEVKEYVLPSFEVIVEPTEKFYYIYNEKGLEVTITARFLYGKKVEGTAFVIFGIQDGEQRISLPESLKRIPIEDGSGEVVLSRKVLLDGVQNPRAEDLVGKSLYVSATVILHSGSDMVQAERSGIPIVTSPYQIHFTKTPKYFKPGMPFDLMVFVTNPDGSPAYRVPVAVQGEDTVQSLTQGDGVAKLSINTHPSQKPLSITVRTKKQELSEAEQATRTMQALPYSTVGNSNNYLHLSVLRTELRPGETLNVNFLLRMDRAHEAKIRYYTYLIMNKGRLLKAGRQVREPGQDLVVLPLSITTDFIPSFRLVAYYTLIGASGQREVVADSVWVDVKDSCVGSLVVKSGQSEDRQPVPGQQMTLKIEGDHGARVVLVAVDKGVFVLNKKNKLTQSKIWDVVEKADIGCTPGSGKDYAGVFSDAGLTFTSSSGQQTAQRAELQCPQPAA
# Chain of Aggrecan (Rattus norvegicus), NP_071526 (chain, as listed by the source): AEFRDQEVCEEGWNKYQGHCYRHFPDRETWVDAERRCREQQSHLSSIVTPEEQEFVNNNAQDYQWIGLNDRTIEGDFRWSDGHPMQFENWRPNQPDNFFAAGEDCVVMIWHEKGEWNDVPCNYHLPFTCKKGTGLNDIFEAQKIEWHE
# Chain of PILRa (Mus musculus), Q2YSF3 (Q2YSF3 entry or part of it): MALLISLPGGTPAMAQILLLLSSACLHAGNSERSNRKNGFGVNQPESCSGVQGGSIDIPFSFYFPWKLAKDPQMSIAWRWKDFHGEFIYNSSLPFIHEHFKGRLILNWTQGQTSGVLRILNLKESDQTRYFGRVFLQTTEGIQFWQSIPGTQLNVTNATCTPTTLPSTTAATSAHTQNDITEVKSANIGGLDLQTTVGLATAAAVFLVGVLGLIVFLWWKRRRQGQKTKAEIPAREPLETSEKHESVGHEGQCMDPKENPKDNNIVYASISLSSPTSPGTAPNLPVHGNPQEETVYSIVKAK
# Chain of Regenerating Gene IV (Homo sapiens), Q9BYZ8 (Q9BYZ8 whole entry, looked up): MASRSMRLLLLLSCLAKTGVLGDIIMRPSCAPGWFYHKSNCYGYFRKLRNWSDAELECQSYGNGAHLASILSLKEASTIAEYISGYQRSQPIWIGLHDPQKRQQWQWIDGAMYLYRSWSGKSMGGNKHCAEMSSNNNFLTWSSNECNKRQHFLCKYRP
# Chain of Avaren (Actinomycete K97) (chain, as listed by the source): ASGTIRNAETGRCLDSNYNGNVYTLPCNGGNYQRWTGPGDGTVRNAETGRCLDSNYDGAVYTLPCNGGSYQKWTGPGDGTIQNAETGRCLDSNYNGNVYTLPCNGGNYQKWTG
# Chain of CHT (Homo sapiens) (chain, as listed by the source): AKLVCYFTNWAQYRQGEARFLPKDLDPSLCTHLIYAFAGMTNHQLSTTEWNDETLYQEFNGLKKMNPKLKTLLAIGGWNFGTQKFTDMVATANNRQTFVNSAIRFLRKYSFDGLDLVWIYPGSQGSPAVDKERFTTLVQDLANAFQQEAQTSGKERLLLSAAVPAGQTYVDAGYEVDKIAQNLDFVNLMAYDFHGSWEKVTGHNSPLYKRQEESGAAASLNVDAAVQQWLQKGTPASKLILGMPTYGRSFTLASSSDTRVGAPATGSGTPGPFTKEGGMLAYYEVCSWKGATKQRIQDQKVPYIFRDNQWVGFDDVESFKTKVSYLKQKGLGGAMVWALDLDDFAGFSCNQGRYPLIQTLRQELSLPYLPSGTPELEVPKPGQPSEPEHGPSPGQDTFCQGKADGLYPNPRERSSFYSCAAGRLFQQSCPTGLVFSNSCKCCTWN
substance,measurement,setting,value
"6RG (Lolium perenne), B9U140",glycan array binding signal (z-score),[1],0.084
same,glycan array binding signal (z-score),[2],-0.395
same,glycan array binding signal (z-score),[3],-0.228
CHT (Homo sapiens),glycan array binding signal (z-score),"[3]; mutation: D138V, E140I",-0.189
"HARE (Homo sapiens), Q8WWQ8",glycan array binding signal (z-score),[1],0.81
"wLAT-1A (Homo sapiens), Q01650",glycan array binding signal (z-score),[4],6.65
same,glycan array binding signal (z-score),[2],3.46
same,glycan array binding signal (z-score),[5],1.87
"Aggrecan (Rattus norvegicus), NP_071526",glycan array binding signal (z-score),[6],0.017
same,glycan array binding signal (z-score),[7],0.828
"Neurocan (Homo sapiens), O14594",glycan array binding signal (z-score),[8],0.453
same,glycan array binding signal (z-score),[9],10.5
same,glycan array binding signal (z-score),[10],-0.326
same,glycan array binding signal (z-score),[7],4.73
"Regenerating Gene IV (Homo sapiens), Q9BYZ8",glycan array binding signal (z-score),[11],5.46
Avaren (Actinomycete K97),glycan array binding signal (z-score),[12],-0.14
MpAFP RI GFP (Marinomonas primoryensis),glycan array binding signal (z-score),[4],-0.566
"CHI3L1 (Homo sapiens), P36222",glycan array binding signal (z-score),[13],0.48
same,glycan array binding signal (z-score),[12],1.01
same,glycan array binding signal (z-score),[14],-0.073
same,glycan array binding signal (z-score),[15],-0.129
"Siglec-8 (Homo sapiens), Q9NYZ4",glycan array binding signal (z-score),[1]; mutation: R125K,0.06
same,glycan array binding signal (z-score),[16],-0.055
same,glycan array binding signal (z-score),[10],-0.267
"PILRa (Mus musculus), Q2YSF3",glycan array binding signal (z-score),[14],-0.233
same,glycan array binding signal (z-score),[17],-0.169
"PILRb (Mus musculus), Q2YSF2",glycan array binding signal (z-score),[18],-0.074
same,glycan array binding signal (z-score),[5],0.288
same,glycan array binding signal (z-score),[19],0.156
"C3b (Homo sapiens), P01024",glycan array binding signal (z-score),[20],-0.67
same,glycan array binding signal (z-score),[17],3.33
